In ChEMBL document CHEMBL4513145, “CO-ADD screening of Biotechnology Research Centre (C.R.B.t) (Algeria) compounds”:
Where “and” joins values, the source holds several entries; their conditions need not be identical. Equal entries are not always repeated. Entries with a potency or affinity are not part of this list.

Each molecule was assayed on Klebsiella pneumoniae. Conditions: Concentration 32 ug.mL-1; ASSAY_TEST Inhibition of Bacterial Growth; detection method Absorption (OD600); MEDIA CAMHB; plate type 384well; NBS; CORNING #3640; time 18 hr.

| Structure (SMILES) | Inhibition |
| --- | --- |
| O=C(OCc1ccccc1)N1CC(Cc2ccccc2)C(O)O1 (configuration not stated) | 0% |
| CC1C(O)N(C(=O)OC(C)(C)C)N(S(=O)(=O)c2ccc([N+](=O)[O-])cc2)C1C (configuration not stated) | 8.57% |
| O=C(OCc1ccccc1)N1OC(O)C2CCCCC21 (configuration not stated) | 8.05% |
| CCCCCCCC1CN(S(=O)(=O)c2ccc(C)cc2)N(S(=O)(=O)c2ccc(C)cc2)C1O (configuration not stated) | 2.03% |
| CCCCCCCC1CN(S(=O)(=O)c2ccc(C)cc2)N(C(=O)OC(C)(C)C)C1O (configuration not stated) | -2.15% |
| CC(C)(C)OC(=O)N1C(O)C2CCCC2N1S(=O)(=O)c1ccc([N+](=O)[O-])cc1 (configuration not stated) | -0.3% |
| CC1CN(S(=O)(=O)c2ccc([N+](=O)[O-])cc2)N(C(=O)OC(C)(C)C)C1O (configuration not stated) | -4.4% |
| CCCCCCCC1CN(S(=O)(=O)c2ccc(C)cc2)N(C(=O)OC(C)(C)C)C1=O (configuration not stated) | 0.4% |
| CC1CN(C(=O)OCc2ccccc2)OC1O (configuration not stated) | 4.15% |

Same assay, conditions: Concentration 32 ug.mL-1; ASSAY_TEST Inhibition of Bacterial Growth; detection method Absorption (OD600); MEDIA CAMHB; plate type 384well; NBS; CORNING #3640; time 18 hr, 32 ug/mL

| Structure (SMILES) | Inhibition |
| --- | --- |
| CC(C)(C)OC(=O)N1C(=O)C(Cc2ccccc2)CN1S(=O)(=O)c1ccc([N+](=O)[O-])cc1 (configuration not stated) | 6.28% and 7.63% and -5.45% |
| CC1CN(C(=O)OCc2ccccc2)OC1=O (configuration not stated) | 1.37% and 8.3% and 6.85% |
| Cc1ccc(S(=O)(=O)N2CC(Cc3ccccc3)C(=O)N2S(=O)(=O)c2ccc(C)cc2)cc1 (configuration not stated) | -3.35% and -1.6% |
| CC1CN(S(=O)(=O)c2ccc([N+](=O)[O-])cc2)N(C(=O)OC(C)(C)C)C1=O (configuration not stated) | 7.28% and 7.49% and 8.98% |
| Cc1ccc(S(=O)(=O)N2CC(C)C(=O)N2S(=O)(=O)c2ccc(C)cc2)cc1 (configuration not stated) | 2.85% and 1.74% |
| O=C1ON(C(=O)OCc2ccccc2)CC1Cc1ccccc1 (configuration not stated) | 2.56% and 10.07% |
| CC(C)(C)OC(=O)N1C(O)C(Cc2ccccc2)CN1S(=O)(=O)c1ccc([N+](=O)[O-])cc1 (configuration not stated) | 9.89% and 6.63% and 13.09% |

These molecules were tested on Candida albicans. Conditions: 32 ug/mL.

| Structure (SMILES) | Inhibition |
| --- | --- |
| O=C(OCc1ccccc1)N1CC(Cc2ccccc2)C(O)O1 (configuration not stated) | 12.9% |
| CC1C(O)N(C(=O)OC(C)(C)C)N(S(=O)(=O)c2ccc([N+](=O)[O-])cc2)C1C (configuration not stated) | 3.18% |
| O=C(OCc1ccccc1)N1OC(O)C2CCCCC21 (configuration not stated) | 6.56% |
| CCCCCCCC1CN(S(=O)(=O)c2ccc(C)cc2)N(S(=O)(=O)c2ccc(C)cc2)C1O (configuration not stated) | 8.32% |
| Cc1ccc(S(=O)(=O)N2CC(C)C(=O)N2S(=O)(=O)c2ccc(C)cc2)cc1 (configuration not stated) | 7.75% and 4.44% |
| O=C1ON(C(=O)OCc2ccccc2)CC1Cc1ccccc1 (configuration not stated) | 4.94% and 2.48% |
| CCCCCCCC1CN(S(=O)(=O)c2ccc(C)cc2)N(C(=O)OC(C)(C)C)C1O (configuration not stated) | 2.88% |
| CC(C)(C)OC(=O)N1C(O)C2CCCC2N1S(=O)(=O)c1ccc([N+](=O)[O-])cc1 (configuration not stated) | 1.02% |
| CC1CN(S(=O)(=O)c2ccc([N+](=O)[O-])cc2)N(C(=O)OC(C)(C)C)C1O (configuration not stated) | 0.59% |
| CCCCCCCC1CN(S(=O)(=O)c2ccc(C)cc2)N(C(=O)OC(C)(C)C)C1=O (configuration not stated) | 1.48% |
| CC1CN(C(=O)OCc2ccccc2)OC1O (configuration not stated) | 2.95% |

What follows are molecules tested on Cryptococcus neoformans. Conditions: Concentration 32 ug.mL-1; ASSAY_TEST Inhibition of Fungal Growth; detection method Resazurin; Absorption (OD600-OD570); plate type 384well; NBS; CORNING #3640.

| Structure (SMILES) | Inhibition |
| --- | --- |
| O=C(OCc1ccccc1)N1CC(Cc2ccccc2)C(O)O1 (configuration not stated) | 9.21% |
| CC1C(O)N(C(=O)OC(C)(C)C)N(S(=O)(=O)c2ccc([N+](=O)[O-])cc2)C1C (configuration not stated) | -8.51% |
| O=C(OCc1ccccc1)N1OC(O)C2CCCCC21 (configuration not stated) | -9.13% |
| CCCCCCCC1CN(S(=O)(=O)c2ccc(C)cc2)N(S(=O)(=O)c2ccc(C)cc2)C1O (configuration not stated) | -3.29% |
| CCCCCCCC1CN(S(=O)(=O)c2ccc(C)cc2)N(C(=O)OC(C)(C)C)C1O (configuration not stated) | -7.05% |
| CC(C)(C)OC(=O)N1C(O)C2CCCC2N1S(=O)(=O)c1ccc([N+](=O)[O-])cc1 (configuration not stated) | -8.39% |
| CC1CN(S(=O)(=O)c2ccc([N+](=O)[O-])cc2)N(C(=O)OC(C)(C)C)C1O (configuration not stated) | -8.44% |
| CCCCCCCC1CN(S(=O)(=O)c2ccc(C)cc2)N(C(=O)OC(C)(C)C)C1=O (configuration not stated) | -13.28% |
| CC1CN(C(=O)OCc2ccccc2)OC1O (configuration not stated) | -0.06% |

Same assay, conditions: Concentration 32 ug.mL-1; ASSAY_TEST Inhibition of Fungal Growth; detection method Resazurin; Absorption (OD600-OD570); plate type 384well; NBS; CORNING #3640; 32 ug/mL

| Structure (SMILES) | Inhibition |
| --- | --- |
| CC(C)(C)OC(=O)N1C(=O)C(Cc2ccccc2)CN1S(=O)(=O)c1ccc([N+](=O)[O-])cc1 (configuration not stated) | -5.52% and -6.93% and -6.97% |
| Cc1ccc(S(=O)(=O)N2CC(Cc3ccccc3)C(=O)N2S(=O)(=O)c2ccc(C)cc2)cc1 (configuration not stated) | -1.01% and -2.47% |
| CC1CN(S(=O)(=O)c2ccc([N+](=O)[O-])cc2)N(C(=O)OC(C)(C)C)C1=O (configuration not stated) | -7.3% and -1.18% and -10.38% |
| Cc1ccc(S(=O)(=O)N2CC(C)C(=O)N2S(=O)(=O)c2ccc(C)cc2)cc1 (configuration not stated) | -9.56% and 1.92% |
| O=C1ON(C(=O)OCc2ccccc2)CC1Cc1ccccc1 (configuration not stated) | 7.64% and 2.52% |
| CC(C)(C)OC(=O)N1C(O)C(Cc2ccccc2)CN1S(=O)(=O)c1ccc([N+](=O)[O-])cc1 (configuration not stated) | -4.16% and -1.5% and -1.29% |
